TDP1 inh – inhibitors of human tyrosyl-DNA phosphodiesterase TDP1; 0.28% of 350,000 active; AID 485290; recombinant TDP1, AlphaScreen DNA substrate cleavage; Potency, µM (highest dose often 130 µM), for the others: top-dose activity change, negative = inhibition, usual class: inhibitors; Q9NUW8; also: nearly all actives have a fitted effect of over 40% in size
Target sequence (Q9NUW8 whole entry, looked up): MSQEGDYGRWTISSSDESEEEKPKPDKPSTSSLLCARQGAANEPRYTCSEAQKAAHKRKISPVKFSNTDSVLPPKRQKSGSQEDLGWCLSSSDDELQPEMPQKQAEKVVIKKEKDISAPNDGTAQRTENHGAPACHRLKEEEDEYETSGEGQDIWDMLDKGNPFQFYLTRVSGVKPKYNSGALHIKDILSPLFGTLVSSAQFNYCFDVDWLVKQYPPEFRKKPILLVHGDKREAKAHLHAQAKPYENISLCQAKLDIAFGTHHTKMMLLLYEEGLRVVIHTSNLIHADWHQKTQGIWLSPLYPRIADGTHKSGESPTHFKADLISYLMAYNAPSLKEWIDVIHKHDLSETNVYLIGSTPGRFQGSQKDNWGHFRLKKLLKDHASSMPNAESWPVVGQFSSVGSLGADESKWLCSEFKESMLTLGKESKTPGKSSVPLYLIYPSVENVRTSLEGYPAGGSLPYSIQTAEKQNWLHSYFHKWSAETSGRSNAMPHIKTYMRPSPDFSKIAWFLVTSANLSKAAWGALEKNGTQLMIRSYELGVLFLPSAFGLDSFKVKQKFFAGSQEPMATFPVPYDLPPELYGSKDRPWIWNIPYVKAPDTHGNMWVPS
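Signal: AlphaScreen proximity between streptavidin donor and anti-FITC acceptor beads on intact substrate. Reaction: Tdp1 1 nM, substrate 15 nM final, 5 min RT after 15 min compound preincubation.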
RORg inh – ROR gamma (mouse) transcription inhibition | Drosophila S2 Gal4-RORgamma UAS-luciferase reporter, 20 h | Potency, µM (series often up to 53.6 µM), without a hit: at the top dose activity change, negative = inhibition, usual class: inhibitors | 5.4% of 310,000 active | AID 2551; also: nearly all actives have a fitted effect of over 60% in size
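Compounds are pin-transferred onto Drosophila Schneider cells expressing a copper-inducible Gal4–ROR gamma transactivation domain fusion. After 1 hr, copper sulfate is added to 700 uM final; luciferase is read 20 hr later.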
TDP1 cell noCPT – qHTS for Inhibitors of human tyrosyl-DNA phosphodiesterase 1 (TDP1): qHTS in cells in absence of CPT; DT40 Tdp1-/- hTDP1 cells, no CPT, ATP luminescence, 48 h; Potency, µM (top dose mostly 46.2 µM), without a hit: at the top dose activity change, negative = growth inhibition, actives largely listed as inhibitors; 15% of 420,000 active; also: nearly all actives have a fitted effect of over 55% in size
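Stably hTDP1-transfected Tdp1-null chicken DT40 cells were treated with library compounds minus camptothecin and grown for at least 48 hr at 37 °C, after which cellular ATP was quantified by luminescence.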
VP16 counter – Gal4-VP16 reporter inhibition counter-screen. Drosophila S2 Gal4-VP16 UAS-luciferase, luminescence, 20 h. Potency, µM (doses to about 53.6 µM), inactives show at the top dose activity, negative = inhibition, usual class: inhibitors. 3.5% of 310,000 active;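 also: Gal4-VP16 expression switched on by copper sulfate through the metallothionein promoter; nearly all actives have a fitted effect of over 50% in size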
DT40 TDP1 CPT – growth inhibition of DT40 Tdp1-/-;hTDP1 cells with camptothecin (screen for TDP1 inhibitors); chicken DT40 Tdp1-/-;hTDP1 cells + 20 nM CPT, ATP luminescence, 48 h; Potency, µM (highest dose often 46.2 µM), for the others: top-dose activity change, negative = growth inhibition, hits mostly inhibitors; 12% of 420,000 active; also: nearly all actives have a fitted effect of over 55% in size
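Cell growth measured by CellTiter-Glo luminescence after a minimum 48 h, 37 C compound exposure with 20 nM CPT in Tdp1-knockout DT40 cells stably expressing hTDP1, seeded 400/well; qHTS titration format.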
Numbers without * were called inactive; u = inconclusive; x = not tested or not shown; [ ] = remark or other dose. In the library only some 19% were active in any assay of this set; here they are far more common. Calls follow the shape of the dose curve; as a rule, active = well fitted curve in the direction sought with a large enough effect; inconclusive = small, poorly fitted or top-dose-only effect, or another doubt; inactive = no such curve, though single readings can be large; an effect the other way counts as inactive or inconclusive. % is scaled to controls: 0 for no effect and ±100 for the full control effect; potency is read from the fitted curve at half-maximal effect.

SMILES | TDP1 inh | RORg inh | TDP1 cell noCPT | VP16 counter | DT40 TDP1 CPT
CC(C)c1c(C(=O)N/N=C/c2ccc3c(c2)OCO3)nnn1-c1nonc1N | 1.0% | 23.9% | 15.1% | -0.4% | -0.5%
COc1ccc([C@@H]2[C@@H]3C(=O)N(C(C)(C)C)C(=O)[C@@H]3[C@]3(CC(C)C)C(=O)N(c4ccccc4)C(=O)N23)cc1 | x | 13.5% | -7.2% | u | -6.8%
CCC(Sc1nc2ccccc2s1)C(=O)Nc1nnc(C)s1 (configuration not stated) | 3.1% | u | -16.9% | 1.2% | -18.9%
CCOC(=O)c1c(CN2CCC(C)CC2)n(C)c2cc(Br)c(OC)cc12 | x | -3.9% | 16.4µM* | 0.4% | u
O=C(Nc1cccn2ncnc12)c1cccc(C(F)(F)F)c1 | 2.9% | 1.2% | -21.2% | 27.1% | 8.6%
Cc1ccc(CN(C(=O)COc2ccc([N+](=O)[O-])cc2)c2ccccn2)cc1 | -3.6% | x | 16.4µM* | x | u
Cc1ccc(-c2ocnc2C(=O)Nc2ccccc2NC(=O)c2ccccn2)cc1 | 7.4% | 1.58µM* | u | 11.2µM* | 20.6µM*
O=C(NC1CC2CCCC(C1)N2C(=O)Nc1ccccc1)C1CC1 (configuration not stated) | 10.1% | 1.6% | -4.5% | -2.7% | -3.8%
Cc1ccc(-c2nn(-c3ccccc3)cc2NC(=O)CCl)cc1 | 2.7% | -33.5% | 2.59µM* | -3.6% | 3.26µM*
COc1ccc(-c2noc(-c3ccoc3C)n2)cc1 | 3.6% | 25.5% | 18.4µM* | u | u
CC1CCCCC1NC(=O)CCNS(=O)(=O)c1cc(Br)cnc1N (configuration not stated) | 1.5% | 7.0% | u | -3.9% | -20.8%
CCOc1ccc(CNCCc2ccc(S(N)(=O)=O)cc2)cc1 | -5.1% | 6.0% | u | 12.4% | u
O=C(NC1CCCCC1)c1cc([N+](=O)[O-])[nH]n1 | 0.0% | -18.7% | 18.4µM* | u | u
O=C(/C=C/c1ccc(-c2ccccc2[N+](=O)[O-])o1)c1ccccc1 | 2.6% | 26.1% | 23.1µM* | -0.2% | u
CN(C)CCC(=O)c1ccc(Cl)cc1 | -1.9% | 0.8% | 4.61µM* | u | 2.59µM*
Cc1nc(-c2ccccc2)sc1CCNC(=O)c1ccco1 | 2.2% | x | x | x | x
O=[N+]([O-])c1cccc(/C=C/C=N/Nc2nc(N3CCCCC3)nc(N3CCCCC3)n2)c1 | 3.6% | 7.94µM* | u | -1.2% | -25.4%
CCCOc1ccc(-c2c(C(=O)N/N=C/c3ccc(C)o3)nnn2-c2nonc2N)cc1 | 0.2% | 3.55µM* | -29.6% | 5.62µM* | -0.4%
Cc1ccc(S(=O)(=O)N(CC(=O)NCCSCc2ccco2)c2ccc(F)cc2)cc1 | 2.7% | 0.2% | x | -19.0% | x
O=C(Nc1ccc(N2CCOCC2)cc1)c1ccc(Br)o1 | x | u | -23.1% | u | -11.2%
Nc1nc(SCC(=O)NCc2ccco2)[nH]c(=O)c1-c1ccccc1 | 0.0% | -9.0% | -7.8% | -2.1% | -7.0%
COc1cccc(N2C(=O)N(CC(=O)NCc3cccc(OC)c3OC)c3ccccc3S2(=O)=O)c1 | -1.5% | x | -16.8% | x | -14.3%
O=C(c1csnn1)N1CCC2(CC1)CN(c1ccccc1)C2 | x | -2.9% | u | 13.1% | 16.4µM*
CN(C(=O)c1cccc(C#N)c1)c1nnc(-c2ccccn2)s1 | 7.3% | 14.5% | 6.8% | -6.8% | -22.7%
O=C(NC1CC1)c1ccc(-c2ccc3nccn3c2)cc1 | x | x | -22.8% | x | u
SMILES | TDP1 inh | RORg inh | TDP1 cell noCPT | VP16 counter | DT40 TDP1 CPT
CC(C)(C)c1ccc(/C=N/Nc2cccc(C(=O)O)c2)cc1 | 4.6% | 6.7% | 7.7% | 6.4% | -5.3%
CCN(CC)CCN(C(=O)C1=COCCO1)c1nc2cc3c(cc2s1)OCO3 | 0.0% | 0.6% | -30.0% | -15.1%[10 µM] | -13.0%
CCCCCN(C(=O)CCC(=O)OCc1ccccc1C(F)(F)F)c1c(N)n(CCCC)c(=O)[nH]c1=O | 1.9% | 27.7% | -25.8% | -15.1% | u
O=C(CCn1c2c(c3ccccc31)CCCC2)NNC(=O)c1ccccc1Cl | 5.7% | -34.7% | u | -9.6% | u
COc1ccc(Br)cc1CNC(=O)c1cnc2sc(N3CCC(C)CC3)nn2c1=O | 2.6% | x | u | x | u
COc1cccc(Nc2sc(C(=O)c3ccc(Cl)cc3)c(N)c2C(=O)NCCc2ccc(OC)c(OC)c2)c1 | 1.5% | x | u | x | u
COc1ccc(C(C(=O)NC2CCCC2)N(C(=O)c2snc(-c3ccc(F)cc3)c2N)c2ccccc2)cc1 (configuration not stated) | 1.0% | -4.7% | 20.6µM* | 0.3% | 14.6µM*
O=[N+]([O-])c1ccc(/C=N/Nc2nc(N3CCCCC3)nc(N3CCCCC3)n2)o1 | 10.7% | -28.2% | 18.4µM* | 1.2% | u
Nc1[nH]c(C(=O)c2ccccc2)c(-c2ccc([N+](=O)[O-])cc2)c1C(=O)NCCc1c[nH]c2ccccc12 | x | x | 14.6µM* | x | 23.1µM*
COc1ccc(C2NC(c3ccc(OC)cc3)C(c3ccccc3)C(=O)C2c2ccccc2)cc1 (configuration not stated) | 3.5% | -8.0% | 20.6µM* | 6.7% | -22.6%
COc1ccc(CNC(=O)c2cc3cccc4c3n2CC(C)S4)cc1OC (configuration not stated) | 8.5% | x | 23.1µM* | x | u
CC(=O)Nc1ccc(-c2cc(NC(C)=O)n(-c3ccccc3)n2)cc1 | 2.0% | 6.2% | -11.7% | -1.0% | -0.2%
O=C(NCc1ccccc1)N1CCN(c2ccc(Cl)c(Cl)c2)CC1 | 1.0% | 9.9% | 5.8µM* | -18.8% | 18.4µM*
CCN(CC)c1ccc(S(=O)(=O)N(CC)CC)cc1NC(=O)C1CCCC1 | -10.3% | 2.9% | u | 0.3% | u
CCOC(=O)[C@H]1[C@H]2COc3ccc(OC)cc3[C@H]2N2C(=O)CN(Cc3ccccc3)C(=O)[C@@]12C | x | x | 8.5% | x | 16.9%
CCOc1ccc(/C=C2\C(=O)c3ccccc3OC2c2ccccc2)cc1 (configuration not stated) | 3.2% | 2.6% | 18.4µM* | -5.1% | u
N/C(=N\OC(=O)CCCc1ccccc1)c1cccnc1 | -3.5% | 37.9% | -11.0% | 4.7% | -4.5%
COc1cc(Nc2nc3ccccc3nc2NS(=O)(=O)c2ccc([N+](=O)[O-])cc2)cc(OC)c1OC | 8.5% | 4.47µM* | u | 5.01µM* | 10.3µM*
Cc1cc(Cl)ccc1NC(=O)CN1CCCC1 | x | -12.1% | -0.8% | -7.1% | 12.7%
NS(=O)(=O)c1ccc(NC(=O)COC(=O)c2ncc(Cl)c(Cl)c2Cl)cc1 | 1.2% | x | -15.8% | x | -13.6%
O=C(Nc1ccccc1C(=O)N/N=C/c1ccco1)c1ccc(Cl)cc1 | 6.9% | 2.82µM* | u | 3.98µM* | u

Assay outcomes as filed in PubChem.
